Assay outcomes: PubChem, National Center for Advancing Translational Sciences (NCATS)
HCV inh – qHTS Assay for Inhibitors of Hepatitis C Virus (HCV). Huh7.5.1 HCVcc-Cre infection, luciferase reporter, 44 h. actives 3.4% (n = 340,000). Potency, µM (highest dose often 41.8 µM), for the others: at the highest dose activity change, negative = inhibition, hits mostly inhibitors. AID 651820, 2012; active = well fitted inhibition curve with a large enough effect; inconclusive = small, poorly fitted or top-dose-only effect, or another doubt; inactive = no such curve, though single readings can be large or run the other way; note: potency is the fitted concentration of half-maximal effect
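Compounds are dispensed onto cells plated 4 h earlier at 1,000 per well, with HCVcc-Cre virus (about 0.5 moi) added next. Following 44 h of culture, luminescent signal is measured for 15 sec after 15 min with substrate at room temperature.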
Lassa entry inh – qHTS for Inhibitors of binding or entry into cells for Lassa Virus; Lassa virus pseudotype entry inhibition, cell reporter; Potency, µM (titrated, usually from 37.9 µM), for inactives: at the highest dose activity change, negative = inhibition, actives largely listed as inhibitors; actives 1.2% (n = 300,000); AID 540256, 2011; calls by dose curve; tested in HEK293 cells; note: potency is the fitted concentration of half-maximal effect; nearly all actives have a fitted effect of over 50% in size
MARV entry inh – qHTS for inhibitors of binding or entry into cells for Marburg Virus; Potency, µM (top dose mostly 37.8 µM), for inactives: at the top dose activity change, negative = inhibition, most hits filed as inhibitors; actives 1.8% (n = 300,000); AID 540276, 2011; Marburg virus pseudotyped entry inhibition, cell reporter; calls by dose curve; tested in HEK293 cells; note: potency is the fitted concentration of half-maximal effect
Vaccinia mCherry – qHTS for Stage-Specific Inhibitors of Vaccinia Orthopoxvirus: mCherry Reporter Primary qHTS; Vaccinia virus mCherry reporter infection, fluorescence; Potency, µM (doses to about 36.5 µM), inactives show at the highest dose activity change, negative = inhibition, most hits filed as inhibitors; actives 0.63% (n = 310,000); AID 720579, 2013; calls by dose curve; tested in A549 cells; note: potency is the fitted concentration of half-maximal effect; nearly all actives have a fitted effect of over 35% in size
HCMV antiviral – qHTS Assay for inhibitors of the human cytomegalovirus (HCMV); HFF cells, HCMV-luciferase reporter, 72 h; stronger effect = lower value; AID 1259415, 2018; actives 4.5% (n = 410,000); activity change, negative = inhibition, % at 57.5 µM; in the data active = activity change below about -60%; inconclusive = no clear call, values can overlap the other calls; inactive = above about -39%
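Inhibition of viral replication was scored as loss of reporter luminescence in HFFs infected with HCMV-luciferase (MOI 1 PFU/cell) for 72 h; compounds tested at 2 doses, normalized to buffer and Salinomycin controls.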
Vaccinia Venus – qHTS for Stage-Specific Inhibitors of Vaccinia Orthopoxvirus: Venus Reporter Primary qHTS; Vaccinia virus Venus reporter expression, fluorescence; Potency, µM (doses to about 36.5 µM), without a hit: top-dose activity change, negative = inhibition, actives largely listed as inhibitors; AID 720580, 2013; actives 0.46% (n = 330,000); calls by dose curve; tested in A549 cells; note: potency is the fitted concentration of half-maximal effect; nearly all actives have a fitted effect of over 30% in size
An asterisk follows results filed as active; i = inactive; ? = inconclusive; nt = no result given; ! = not confirmed by another sample; [ ] = dose if it differs, or a comment. A selection: hits, their analogues and other compounds. The true share with any hit is near 7.8%. % is set by controls: 0 for no effect and ±100 for the full control effect.

SMILES | HCV inh | Lassa entry inh | MARV entry inh | Vaccinia mCherry | HCMV antiviral | Vaccinia Venus
CCCCNC(=O)c1cc2c(-c3ccc(Cl)cc3)nn(C)c2s1 | -17% | nt | nt | i | 97 | -7%
COc1cccc(-c2cc(C(F)(F)F)nc(NCc3ccc(F)cc3)n2)c1 | nt | -9%[46.1 µM] | -14%[46.1 µM] | -14% | -17 | -7%
O=C(NCc1ccccc1)NC1COc2ccccc2C1 (stereo not given) | nt | -18%[46.1 µM] | nt | -10% | 21 | -9%
Fc1cc(Br)ccc1Nc1nc2ccccc2n2nnnc12 | 20% | nt | nt | 14% | -73* | -25%
CCN(CCCCCN(C)C)Cc1cc2ccccc2o1 | ? | ? | 10µM* | -22% | -23 | -13%
COc1cc(SC)ccc1C(=O)N1CCN(Cc2ccccc2)CC1 | 25µM* | ? | -20% | nt | 50 | nt
Clc1ccc(-n2nnnc2-c2ccccc2)cc1 | 15% | 12% | 9% | nt | 3 | nt
O=c1oc2ccccc2c(Cl)c1CN1CCCCC1 | ? | nt | nt | nt | -64* | nt
Cc1nn(C)c(C)c1S(=O)(=O)N1CCC(C(=O)NCCC2=CCCCC2)CC1 | -10% | nt | 0% | 6% | ? | -10%
COCCNC(=S)N1CCC(c2nc(-c3ccc(F)cc3)no2)CC1 | ? | ? | -5%[46.1 µM] | -11% | ? | -21%
Cc1cc(NC2CCCC2)n2nc(C)c(-c3ccccc3)c2n1 | ? | 9%[46.1 µM] | ? | i | 18 | -25%
COc1ccc(/C=C/c2cccc[n+]2C)c(O)c1 | 8.9µM* | nt | nt | nt | -32 | nt
COc1ccc(CCNc2nc(C)nc3c2oc2ccccc23)cc1OC | ? | 13µM* | 13µM* | nt | -67* | ?
Cc1ccc(Cl)cc1N1CCN(C(c2cccnc2)c2nnnn2C2CCCCC2)CC1 (stereo not given) | 11% | ? | 15µM*! | 31% | -39 | 52%
COCCNC(=O)c1cc(S(=O)(=O)N2CCC3(CC2)OCCO3)ccc1F | nt | nt | nt | -8% | 3 | -6%
C#CCCCON=C1C[C@@H](O)[C@H](O)[C@H]2[C@@H]3C(=O)N(Cc4ccc5c(c4)OCO5)C(=O)[C@@H]3CC[C@@H]12 | nt | nt | -7%[14.2 µM] | nt | nt | nt
CCN(CC)C(=O)Cn1cc(SCC(=O)Nc2cc(OC)ccc2OC)c2ccccc21 | nt | -5%[46.1 µM] | nt | -21% | -20 | -15%
Cc1cc(C)c(NC(=O)CS(=O)CC(=O)Nc2ccc(-n3cnnn3)c(C)c2)c(C)c1 (stereo not given) | 2% | ? | ? | -6% | -69* | -13%
CC(NCC(=O)Nc1cc(S(=O)(=O)N2CCCCCC2)ccc1Cl)c1ccccc1 (stereo not given) | 13µM* | nt | nt | nt | -27 | nt
CSc1ccccc1NC(=O)C1(C)CCN1C(=O)Cc1ccc(-c2ccccc2)cc1 (stereo not given) | nt | nt | nt | 20% | -62* | -16%
Cc1ccc(N)c(C)c1 | -24% | nt | nt | i | -21 | -12%
CCN(CCO)c1ccc(Nc2cc(-c3ccc(-c4ccccc4)cc3)ncn2)cc1 | nt | nt | nt | 32µM* | -8 | -25%
CCC1(C2CCN(C(=O)c3coc4c3C(=O)CCC4)CC2)NC(=O)N(CCc2scnc2C)C1=O (stereo not given) | nt | nt | nt | -4% | nt | 2%
CCOc1ccc(C2NC(=O)NC(C)=C2C(=O)OCc2ccccc2)cc1 (stereo not given) | -11% | -44% | -2% | -19% | 11 | -18%
COc1ccccc1NC(=O)Cn1nnc(C(=O)NCc2ccc3c(c2)OCO3)c1N | -24% | -3%[46.1 µM] | 15%[46.1 µM] | 2%[7.34 µM] | -69*! | 20%[7.34 µM]
SMILES | HCV inh | Lassa entry inh | MARV entry inh | Vaccinia mCherry | HCMV antiviral | Vaccinia Venus
Cc1cc(NC(C)c2ccccc2)n2ncc(-c3ccccc3)c2n1 (stereo not given) | ? | nt | nt | nt | 85 | nt
Cc1cc(N2CCN(C)CC2)nc2ccc(NC(=O)Nc3ccccc3)cc12 | nt | 1%[46.1 µM] | nt | i | ? | -5%
NC(CSCc1cccc(Br)c1)C(=O)O (stereo not given) | 7% | nt | nt | i | -65* | -9%
CC1CCN(C(C)C(=O)Nc2cc(S(=O)(=O)N3CCCCC3)ccc2Cl)CC1 (stereo not given) | 16µM* | -3% | 16% | -20% | ? | -7%
COc1ccccc1NC(=O)C1=C(C)Nc2nc(SCc3ccccc3F)nn2C1c1cccs1 (stereo not given) | nt | 1%[46.1 µM] | ? | -13% | -36 | 0%
Cc1nn(Cc2ccc(C(=O)NN)o2)c(C)c1Cl | 13µM* | nt | nt | nt | 22 | nt
C=CC[n+]1c(/C=C2\C=Cc3cc(C)ccc3N2CC)ccc2ccccc21 | 2.5µM* | 7.3µM* | 4.1µM* | nt | -102* | nt
Cc1ccc(OCC(=O)Nc2cccc(C(=O)OCc3cc(=O)n4cc(C)sc4n3)c2)cc1 | nt | 1%[46.1 µM] | nt | -29% | ? | -15%
O=C(NCc1ccc2c(c1)OCO2)c1ccc2c(c1)N(Cc1c(F)cccc1Cl)C(=O)CS2 | ? | ? | ? | -3% | -78* | -18%
Cc1ccc(Cl)cc1N1CCN(CCNC(=O)Nc2ccccc2Cl)CC1 | nt | -10%[46.1 µM] | 6%[46.1 µM] | -2% | 10 | -22%
C#CC(C)(C)NS(=O)(=O)c1cc(-c2nnc(Nc3ccc(C)cc3)c3ccccc23)ccc1C | nt | ? | ? | ? | -87* | ?
Cc1cccc(C)c1N=CN1c2ccccc2-n2cccc2C1CCc1ccccc1 (stereo not given) | nt | nt | nt | nt | 4 | nt
COc1ccc(OC)c(-c2csc(NC(=O)COC(=O)C3(C)CC3(Cl)Cl)n2)c1 (stereo not given) | 14µM* | nt | nt | nt | 11 | nt
C/C(=N\NC(=O)c1c(C)nc2ccccn12)c1cccc([N+](=O)[O-])c1 | -17% | 9% | 3%[46.1 µM] | -14% | -26 | 2%
CCc1c(C(=O)NCc2ccccc2Cl)[nH]c(C)c1C(C)=O | -23% | ? | ? | i | ? | -15%
Cc1nn(-c2ccccc2)c(C)c1/C=N/n1c(-c2ccncc2)n[nH]c1=S | 5% | ? | ? | -10% | -74* | -2%
COC(=O)c1ccc2nc(-c3ccc(OC)c(OC)c3)c(Cc3ccccc3C(F)(F)F)n2c1 | nt | nt | nt | nt | -20 | nt
CC1=C(C(=O)OC2CCCCC2)C(c2ccccc2)NC(=O)N1 (stereo not given) | 10µM* | ? | ? | i | -30 | -9%
O=C1CCC(=O)N1c1ccccc1-c1ccccc1 | 15% | ? | -3% | nt | 34 | -1%
Cc1ccc(CC(=O)Nc2ccc(Cl)cn2)cc1 | -10% | nt | nt | nt | -40 | nt
O=C1OCc2ccc(NC(=O)c3c(F)cccc3Cl)cc21 | -8% | 1%[46.1 µM] | ? | -17% | -85* | -4%
Cc1ccc(Cn2c(SCc3ccc(C(=O)NC4CCCC4)cc3)nc3ccncc32)cc1 | nt | -26%[46.1 µM] | 8%[46.1 µM] | ? | -74* | ?
O=C(NCc1c(-n2cccc2)sc2c1CCCC2)Nc1cccc(C(F)(F)F)c1 | nt | 23%[46.1 µM] | 19%[46.1 µM] | ? | -73* | ?
COc1cccc(N2CCN(c3ncnc4c3cnn4-c3ccc(C)cc3C)CC2)c1 | 3.5µM* | nt | -4% | 14µM* | -97* | ?
CCN(c1ccccc1)S(=O)(=O)c1ccc(C(=O)Nc2cccc(C)n2)cc1 | 11µM* | nt | nt | nt | 19 | nt
